Shown are actives, neighbours in structure and some others; about 21% of the full set was active somewhere.
AMA1-RON2 inh = inhibitors of Plasmodium falciparum AMA1-RON2 interaction; AlphaScreen AMA1-biotinylated RON2 peptide binding; AID 720542; hit rate 0.2% among 360,000; Potency, µM (titrated, usually from 58.2 µM), most hits filed as inhibitors; further: nearly all actives have a fitted effect of over 45% in size
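AMA1 (3D7) with his tag at 25 nM final met compounds first, then biotinylated RON2 peptide at 25 nM; detection used donor plus acceptor beads, 10 µg/mL apiece, read by AlphaScreen after 30 min at room temperature.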
Shiga toxin inh = inhibitors of Shiga toxin in Vero cells | Vero cells, Shiga toxin protein synthesis inhibition reporter | inhibition, % at 38.7 µM | hit rate 9.2% among 290,000; in the data active means inhibition mostly above about 28%, no sharp cut-off; inactive means mostly below about 43%
Pf growth 48h = P. falciparum growth inhibition at 48 hours (one generation). P. falciparum luciferase growth in erythrocytes, 48 h. hit rate 5.9% among 310,000. Potency, µM (highest dose often 28.7 µM), most hits filed as inhibitors
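Here the parasites carry a stable luciferase gene and grow inside erythrocytes in Albumax-based RPMI medium with compound for one erythrocytic cycle. Activity is scored as loss of luminescent signal.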
HCV inhibitor = inhibitors of hepatitis C virus infection. Huh7.5.1 HCVcc-Cre infection, luciferase reporter, 44 h. Potency, µM (series often up to 41.8 µM), usual class: inhibitors. hit rate 3.4% among 340,000. AID 651820
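After 44 h co-culture of compound, cells and HCVcc-Cre (~0.5 moi), substrate is added for 15 min at room temperature and luciferase measured over 15 sec. Cells were seeded at 1,000/well and pre-cultured 4 h.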
Pf growth 96h = P. falciparum growth inhibition at 96 hour, primary screen for plastid delayed-death inhibitors. P. falciparum luciferase reporter growth, 96 h. Potency, µM (doses to about 28.7 µM), usual class: inhibitors. hit rate 6.9% among 320,000
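P. falciparum expressing integrated firefly luciferase grown in erythrocytes (2% hematocrit, 0.05% parasitemia final) with compounds for 96 hours at 37 C, 5% CO2. Growth inhibition read as loss of luminescence after adding luciferase detection reagent.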
Cycloheximide cs = counter-screen hit for Shiga toxin inhibitors, cycloheximide | cell reporter, cycloheximide protein synthesis inhibition counterscreen | max response, % | hit rate 12% among 300,000 | AID 2314; in the data active means max response mostly above about 13%, no sharp cut-off; inactive means mostly below about 14%; further: read at 38.3 µM for the half of the compounds with a filed dose
Of the large screens only hits and unclear results are named; the others gave an inactive call; ! = a repeat was not active. Unless noted, the call rests on the fitted dose curve; in most records, active means well fitted curve in the direction sought with a large enough effect; inconclusive means small, poorly fitted or top-dose-only effect, or another doubt; inactive means no such curve, though single readings can be large; an effect the other way counts as inactive or inconclusive.

CCN1/C(=C/c2ccc3cc(C)ccc3[n+]2CC)Sc2ccccc21	Pf growth 48h 0.59µM, HCV inhibitor 1.6µM
Cc1ccnc2nc(C(=O)Nc3nnc(CC(C)C)s3)nn12	HCV inhibitor inconclusive (no result: Pf growth 48h)
CC(=O)NC(c1cccc(F)c1)c1nc(-c2ccoc2)cs1 (centres undefined)	none (no result: Shiga toxin inh, Pf growth 48h, HCV inhibitor, Pf growth 96h, Cycloheximide cs)
CC1=C(C(=O)OC2CCC(C)CC2)C(c2ccc(O)c([N+](=O)[O-])c2)NC(=O)N1 (centres undefined)	Pf growth 96h inconclusive (no result: Shiga toxin inh)
Cc1csc2ncc(C(=O)Nc3ccon3)c(=O)n12	Pf growth 96h 2.62µM
Cc1cccc(S(=O)(=O)NC(=O)C2(C)CCN2C(=O)c2ccccc2)c1 (centres undefined)	none (no result: Shiga toxin inh, Pf growth 48h, HCV inhibitor, Pf growth 96h, Cycloheximide cs)
CCNc1ncnc2c1cnn2C1CCCO1 (centres undefined)	none (no result: Shiga toxin inh, Pf growth 48h, Pf growth 96h, Cycloheximide cs)
Cc1cc(C)c2cc(CN(Cc3nnnn3C3CCCCC3)CC3CCCO3)c(=O)[nH]c2c1 (centres undefined)	Pf growth 48h 13µM, HCV inhibitor inconclusive
C/C(=N\NC(=O)c1csc2ccccc12)c1ccc(O)cc1	Cycloheximide cs 17.7 (no result: Pf growth 96h)
CCc1ccccc1NC(=O)Nc1cccn(Cc2ccccc2F)c1=O	Pf growth 48h inconclusive, HCV inhibitor 11.2µM
COc1ccc(NC(=S)N2CCN(C(=O)c3ccco3)CC2)cc1	Pf growth 96h 0.47µM
O=C(c1cc(-c2ccc(Br)cc2)nc2ccccc12)N1CCC1	Pf growth 48h 3.3µM, HCV inhibitor inconclusive, Pf growth 96h 4.1µM (no result: Shiga toxin inh, Cycloheximide cs)
COc1ccc(CCNC(=O)c2nnn(-c3ccc4c(c3)OCCO4)c2N)cc1OC	Shiga toxin inh 151, HCV inhibitor inconclusive, Cycloheximide cs 70
COc1ccc(NC(=S)N/N=C/c2ccc(F)cc2)cc1OC	Shiga toxin inh 46, Pf growth 48h inconclusive, Cycloheximide cs 30
COCCN1C=C2C(=O)C(C)(OC(=O)CCC(=O)OC)C(=O)C=C2C=C1C1CC1 (centres undefined)	Pf growth 96h inconclusive
CN(C)S(=O)(=O)c1ccc(Cl)c(NC(=O)COC(=O)/C=C/c2ccc3ccccc3n2)c1	none (no result: Shiga toxin inh, Cycloheximide cs)
Cc1ccnc2nc(C(=O)Nc3nc4ccccc4s3)nn12	Shiga toxin inh 62, Cycloheximide cs 45
Cc1cccc(COC(=O)C(Cc2ccccc2)NC(N)=O)c1 (centres undefined)	none
COc1cccc(CN2CCc3ccc(NC(=O)CCc4ccc(C)cc4)cc3C2)c1O	Pf growth 48h inconclusive, HCV inhibitor 11.2µM, Pf growth 96h inconclusive
CCOc1ccc(S(=O)(=O)N2CCC(C(=O)NC3CC3)CC2)cc1Cl	Pf growth 48h inconclusive
Cc1cnc(CN(C)C(=O)c2ccc3oc(Cc4ccccc4)nc3c2)[nH]1	Pf growth 96h 4.65µM
NC(N)=NC(=O)c1nc(Cl)c(N)nc1N	Pf growth 48h 3.8µM, HCV inhibitor inconclusive, Pf growth 96h inconclusive
Cc1nnc(SCC(=O)c2cc(C)n(-c3c(C)n(C)n(-c4ccccc4)c3=O)c2C)s1	none
CCOC(=O)c1sc(N2C(=O)C(O)=C(C(=O)c3ccc(C)o3)C2c2cccc([N+](=O)[O-])c2)nc1C (centres undefined)	HCV inhibitor inconclusive, Pf growth 96h 15µM
CC(=O)c1c(C)n(CCc2ccc(Cl)cc2)c2ccc(O)cc12	Pf growth 96h 5.86µM (no result: Shiga toxin inh)
CC(C)c1ccc(-c2nnc(N)s2)cc1	Shiga toxin inh 54, Cycloheximide cs 66
O=Nc1c(O)n(Cc2ccc(Cl)cc2Cl)c2ccccc12	Pf growth 48h inconclusive, Pf growth 96h 8.3µM
Cc1ccccc1NC(=O)c1cc[n+]([O-])cc1	none
CCOC(=O)CCNC(=O)c1ccc2nc(C3CCCCC3)oc2c1	Pf growth 96h inconclusive, Cycloheximide cs 17
COc1ccccc1/C=C/c1nc(S(=O)(=O)c2ccccc2)c(N(C)C)o1	Pf growth 48h inconclusive, HCV inhibitor inconclusive, Pf growth 96h inconclusive
CSc1ccccc1NC(=S)NC1CCCC1	Pf growth 48h inconclusive, Pf growth 96h inconclusive
COc1cc(CNc2ccc(CNc3ncn[nH]3)cc2)cc(Cl)c1OCc1ccccc1	Pf growth 48h inconclusive, HCV inhibitor inconclusive, Pf growth 96h inconclusive
CCc1ccc(OCc2ccc(C(=O)O)o2)cc1	Shiga toxin inh 101, Cycloheximide cs 64
CN(C)CCCNCC(=O)NN(c1ccccc1)c1ccccc1	none
CCOC(=O)C1(NC(=O)C2(N3C(=O)c4ccccc4C3=O)CCCC2)CCCC1	none (no result: Shiga toxin inh, Pf growth 48h, Pf growth 96h, Cycloheximide cs)
O=C(O)Cn1c(-c2ccccn2)nc2ccccc21	Shiga toxin inh 46.0, Cycloheximide cs 31.5
O=C(CSc1nc2ccccc2c(=O)n1CC1CCCO1)Nc1ccccc1Cl (centres undefined)	Pf growth 96h inconclusive
CCOC(=O)C1=C(C)N(C)C(=O)NC1c1c(O)ccc2ccccc12 (centres undefined)	none (no result: Pf growth 48h)
CC(=O)Nc1ccc(NC(=O)c2cc(-c3ccc(F)cc3C)n[nH]2)cc1	none (no result: Shiga toxin inh, Pf growth 48h, HCV inhibitor, Pf growth 96h, Cycloheximide cs)
Cc1ccc(-c2cc(C3C4C=CCC(C)C4C(=O)N3Cc3ccccc3)ccc2F)cc1 (centres undefined)	none (no result: AMA1-RON2 inh, Pf growth 48h, HCV inhibitor, Pf growth 96h)
COc1ccccc1N1CCN(C(=O)CCCN2C(=O)c3cccc4cccc(c34)C2=O)CC1	Pf growth 48h inconclusive, HCV inhibitor 8.91µM
CCC1Sc2ccc(S(=O)(=O)CCC(=O)Nc3cccc(Br)c3)cc2NC1=O (centres undefined)	Pf growth 96h inconclusive
O=C(Cn1cnnn1)NC1CCCN(Cc2ccccc2F)C1 (centres undefined)	Pf growth 96h 5.22µM
CC1CCc2c(nc3sc4c(c3c2N)CCCC4)C1 (centres undefined)	Shiga toxin inh active, HCV inhibitor 11.2µM, Pf growth 96h inconclusive, Cycloheximide cs 37.4
O=C(NCc1ccccc1)Nc1cccn(Cc2ccccc2)c1=O	HCV inhibitor inconclusive
CN(C(=O)CCc1nc(-c2ccccc2F)no1)c1ccccc1	Shiga toxin inh 98.3, Pf growth 48h inconclusive, Cycloheximide cs 41.4
Cc1ccc(Nc2c(-c3ccco3)nc3ccccn23)cc1	Shiga toxin inh 97, Pf growth 48h inconclusive, Cycloheximide cs 30
COc1cc(CN2CCN(c3cc(C)ccc3C)CC2)ccc1O	Pf growth 48h 10.4µM, HCV inhibitor inconclusive (no result: Pf growth 96h)
COc1ccc(CCn2c(=N)c(C(=O)NCC3CCCO3)cc3c(=O)n4ccccc4nc32)cc1 (centres undefined)	Pf growth 48h 4.7µM, Pf growth 96h 4.7µM
Nc1c(C(=O)Nc2cccc(F)c2)nnn1-c1ccc2c(c1)OCCO2	Shiga toxin inh 70, Cycloheximide cs 20
O=C(Nc1ccc(N2CCOCC2)cc1)c1cccc(S(=O)(=O)N2CCCCC2)c1	HCV inhibitor 10µM! (no result: Pf growth 96h)
c1ccc(-c2nc(NCc3cccnc3)c3ccccc3n2)cc1	Pf growth 48h inconclusive, HCV inhibitor 10µM, Pf growth 96h inconclusive
Cc1ccc[n+](C(C)C(=O)c2ccc(-c3ccccc3)cc2)c1 (centres undefined)	Pf growth 48h inconclusive, Pf growth 96h inconclusive
Cc1cc(C)c(O)c(-c2cc(C(=O)Nc3ccc(S(=O)(=O)N4CCOCC4)cc3)[nH]n2)c1	Pf growth 48h 5.9µM, HCV inhibitor 10µM (no result: Pf growth 96h)
O=C(Nc1cc2nn(-c3ccccc3)nc2cc1Cl)c1ccco1	Shiga toxin inh 47.4, Cycloheximide cs 20.6
CCOC(=O)CC(=O)Nc1cc(Cl)ccc1O	Pf growth 96h 12µM
COc1ccccc1N(CC(O)COc1ccccc1)S(=O)(=O)c1ccccc1 (centres undefined)	Pf growth 48h inconclusive, Pf growth 96h inconclusive
